Bioassay records (PubChem BioAssay)
PLK1 PBD inh = qHTS for Inhibitors of PLK1-PDB (polo-like kinase 1 - polo-box domain): Primary Screen | 360,000 compounds, 2.8% hits | Potency, µM, hits mostly inhibitors | Serine/threonine-protein kinase PLK1 (Homo sapiens), P53350 | Plk1 PBD binding of FITC phosphopeptide, fluorescence polarization; note: series mostly up to about 57 µM; nearly all actives have a fitted effect of over 65% in size
Tb PFK block = qHTS Assay to Find Inhibitors of T. brucei phosphofructokinase; ATP-dependent 6-phosphofructokinase (Trypanosoma brucei brucei), O15648; T. brucei PFK, ADP-Glo luminescence; Potency, µM (series often up to 57.5 µM), actives largely listed as inhibitors; 330,000 compounds, 0.17% hits; AID 485367, 2010; note: nearly all actives have a fitted effect of over 60% in size
Target sequence (O15648 whole entry, looked up): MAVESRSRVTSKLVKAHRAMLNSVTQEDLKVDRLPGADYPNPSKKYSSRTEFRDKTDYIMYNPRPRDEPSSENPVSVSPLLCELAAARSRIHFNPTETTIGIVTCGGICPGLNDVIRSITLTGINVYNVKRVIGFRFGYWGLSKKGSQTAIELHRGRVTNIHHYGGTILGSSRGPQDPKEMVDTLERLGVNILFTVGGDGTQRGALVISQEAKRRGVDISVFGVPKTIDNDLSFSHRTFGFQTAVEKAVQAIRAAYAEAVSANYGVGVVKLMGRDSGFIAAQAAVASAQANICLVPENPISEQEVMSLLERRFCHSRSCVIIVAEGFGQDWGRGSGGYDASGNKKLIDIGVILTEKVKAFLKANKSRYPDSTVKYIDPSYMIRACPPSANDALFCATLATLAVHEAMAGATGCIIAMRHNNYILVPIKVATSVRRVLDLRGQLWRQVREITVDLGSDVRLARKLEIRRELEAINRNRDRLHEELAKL
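PFK 1.25 nM, F6P 0.5 mM, ATP 0.1 mM, 0.1 M TEA pH 8.0, 5 mM MgCl2, 0.01% Tween20, 0.1% BSA; 45 min RT. ADP-Glo readout. qHTS titration up to 57 uM; curves fitted, compounds curve-classed.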
VDR inhibitor = Inhibitors of the vitamin D receptor (VDR): qHTS | VDR-SRC2-3 peptide fluorescence polarization, 2 h | Potency, µM, actives largely listed as inhibitors | 400,000 compounds, 0.93% hits | AID 504847, 2011
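Signal is fluorescence polarization, reporting how far test compounds block the interaction of VDR with the SRC2-3 coregulator peptide after a 2 h room-temperature incubation.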
BRCA1 expr up = qHTS Assay to Identify Small Molecule Activators of BRCA1 Expression; MCF7-BRCA1-FFLuc reporter, luminescence, 48 h; response scale: scaled: vehicle 0%, 10 µM genistein 100%; Potency, µM (doses to about 46.1 µM), actives largely listed as activators; 380,000 compounds, 1.1% hits; AID 624202, 2012; note: nearly all actives have a fitted effect of over 80% in size
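Activators of BRCA1 expression were detected as increased firefly luciferase luminescence in engineered MCF7 cells after 48 h compound incubation. Signals were scaled to genistein 10 microM as full activation.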
Each line names hits and unclear results; the compound was inactive in the other large screens. Only some compounds are listed: those with a hit (about 3.9% of all), similar ones and a draw of the others. Calls come from the whole dose curve; as a rule, active = well fitted curve in the direction sought with a large enough effect; inconclusive = small, poorly fitted or top-dose-only effect, or another doubt; inactive = no such curve, though single readings can be large; an effect the other way counts as inactive or inconclusive.

CN(C)C(=O)c1ccc(SC(=S)NCc2ccccc2)cc1	PLK1 PBD inh 2.7µM (no result: Tb PFK block, VDR inhibitor)
O=c1c2cc([N+](=O)[O-])ccc2sn1-c1ccccc1	PLK1 PBD inh 2.7µM, BRCA1 expr up inconclusive (no result: Tb PFK block, VDR inhibitor)
CCCS(=O)(=O)c1ncc(Cl)c(C(=O)N(Cc2ccccc2)Cc2ccco2)n1	VDR inhibitor 22.4µM (no result: PLK1 PBD inh, Tb PFK block)
CS(=O)(=O)c1nsc2nc(=O)c(/C=C3\C=Nc4ccccc43)c(N)n12	none
COc1ccc2c(c1)C(=O)[C@H](OC(=O)NCc1ccco1)[C@@H](c1ccc(OC)c(Br)c1)O2	VDR inhibitor 56.2µM (no result: PLK1 PBD inh, Tb PFK block, BRCA1 expr up)
CC(=O)Nc1cc(O)c2nonc2c1O	VDR inhibitor 4.47µM (no result: PLK1 PBD inh, Tb PFK block)
O=C(NCCCn1ccnc1)C(=O)Nc1ccccc1	PLK1 PBD inh 30µM
CC(=O)NC(CCS(C)(=O)=O)C(=O)Nc1nccs1 (stereo not given)	PLK1 PBD inh 27µM
COc1cc(/C=C2/S/C(=N/S(=O)(=O)c3ccccc3)NC2=O)c([N+](=O)[O-])cc1OC	PLK1 PBD inh 27µM
COc1ccccc1NC(=O)CCC(=O)Nc1ccccc1OC	none
Cn1c(=O)c2c(ncn2Cc2ccc(Cl)cc2)n(C)c1=O	none
CCCCN1C(=O)C(CC(=O)NCc2cccs2)CC(C(=O)N(CC)CC)=C1C (stereo not given)	none (no result: Tb PFK block, VDR inhibitor)
CCCOc1ccc(C(=O)Nc2nonc2-c2ccc(OCC)cc2)cc1	none (no result: PLK1 PBD inh, Tb PFK block, BRCA1 expr up)
CC(C)c1ccccc1NC(=O)CCc1nc2ccccc2s1	PLK1 PBD inh inconclusive
O=C(Nc1nnc(C2CCCCC2)s1)C1CC(=O)N(c2ccc(F)cc2)C1 (stereo not given)	none
CCN1CCC(O)(/C=C/c2ccc(C(C)C)cc2)C(C(=O)/C=C/c2ccc(C(C)C)cc2)C1 (stereo not given)	VDR inhibitor 40µM (no result: Tb PFK block)
CCOc1ccc(NS(=O)(=O)c2ccc3c(c2)N(C(C)=O)CC3)cc1	none
Cc1cc(C)nc(NC2=NCCN2C(=O)NC2CCCCC2)n1	PLK1 PBD inh 7.5µM
CC(C)(C)NC(=O)Cn1c(SCC(=O)NC2CC2)nc2ccccc21	none
CC1(C(=O)NCc2ccco2)Cc2c(-c3ccccc3)ccnc2O1 (stereo not given)	none (no result: Tb PFK block, VDR inhibitor)
Cc1ccc(C2NC(=O)CCC2[N+](=O)[O-])cc1 (stereo not given)	PLK1 PBD inh 18.9µM, VDR inhibitor inconclusive
O=C(NN1CCOCC1)c1ccc(Cl)cc1Cl	none (no result: Tb PFK block)
CCOC(=O)c1c(/N=C/c2cccc([N+](=O)[O-])c2O)sc2c1CCC2	PLK1 PBD inh 27µM
O=C(CBr)c1ccc([N+](=O)[O-])c(CS(=O)(=O)c2ccc(Cl)cc2)c1	VDR inhibitor 35.5µM
COc1ccc(N(C(=O)C(C)C)S(=O)(=O)c2cccs2)cc1	none
CCc1ccccc1Nc1nc(-c2cccnc2)cs1	BRCA1 expr up inconclusive
Cc1ccccc1-c1cccc([C@@H]2C[C@H]3[C@H](CON3C)CN2C(=O)CCc2ccccc2)c1	none (no result: Tb PFK block)
Cc1ccc([C@H]2C(C(=O)O)=CC[C@@H](c3ccc(Cl)c(Cl)c3)N2S(=O)(=O)c2ccc(C)cc2)cc1	PLK1 PBD inh 29.9µM
COC(=O)C1=C(C)NC(=O)NC1c1ccc(-c2ccccc2Cl)o1 (stereo not given)	PLK1 PBD inh 18.9µM
CC(C)C(=O)N(c1cc2sc(=O)oc2c2ccccc12)S(=O)(=O)c1cccs1	VDR inhibitor 35.5µM
Cc1ccc(CNC(=O)CSc2nc3[nH]ncc3c(=O)[nH]2)cc1	PLK1 PBD inh 27µM
CCOC(=O)C1(Cc2ccccc2)CCCN(C(=O)c2cnn(CC)c2)C1 (stereo not given)	PLK1 PBD inh 24µM, BRCA1 expr up inconclusive
NS(=O)(=O)c1ccc(Oc2ccc(S(N)(=O)=O)cc2)cc1	none
O=C(O)c1ccc([N+](=O)[O-])c(CS(=O)(=O)c2ccc(Cl)cc2)c1	none
O=c1c2c3c(sc2nc2n1CCCCC2)CCCCC3	none (no result: PLK1 PBD inh, VDR inhibitor, BRCA1 expr up)
CCOc1ccc(NS(=O)(=O)c2ccc(C(=O)NCC(c3ccco3)N3CCCC3)cc2)cc1 (stereo not given)	none
O=C(C1=C(O)C(=O)N(c2nc3ccc(Cl)cc3s2)C1c1ccco1)c1ccco1 (stereo not given)	PLK1 PBD inh 21µM, VDR inhibitor inconclusive
CC1Cc2ccccc2N1C(=O)CN1CCN(S(=O)(=O)c2ccc3c(c2)OCCCO3)CC1 (stereo not given)	none (no result: Tb PFK block, VDR inhibitor)
CC(C)(C)C(=O)Nc1ccc2nc(SCC(=O)N3CCCC3)sc2c1	none (no result: PLK1 PBD inh, Tb PFK block, BRCA1 expr up)
COC(=O)C1=C(C)NC(C)=C(C(=O)OCCSc2ccccc2)C1C (stereo not given)	none (no result: PLK1 PBD inh, Tb PFK block, BRCA1 expr up)
Cn1c(=O)c(C(=O)CN2CCCc3ccccc32)c(N)n(Cc2ccccc2)c1=O	none
N#Cc1cc2c(nc1SCc1ccccc1)CCC2	none
COc1ccccc1C(=O)Nc1ccc(-c2nc3cc(C)cc(C)c3o2)cc1	VDR inhibitor 89µM (no result: PLK1 PBD inh, Tb PFK block, BRCA1 expr up)
CCCc1ccc(C(=O)/C=C/N(C)C)cc1	PLK1 PBD inh inconclusive, BRCA1 expr up 12.6µM
NC(=S)N1N=C(c2ccccc2)CC1=O	none (no result: Tb PFK block)
CC(C)C(=O)NC(=S)Nc1sc2c(c1C(N)=O)CCCC2	PLK1 PBD inh 18.9µM, VDR inhibitor inconclusive
Cc1cc(NC(=O)c2ccc3[nH]c(C)c(C)c3c2)ccn1	none
Cc1ccc(NC(=O)CN2C(=O)S/C(=C\c3ccc(-c4cccc(C(=O)O)c4C)o3)C2=O)cc1C	PLK1 PBD inh 18.9µM
COc1ccc(S(=O)(=O)Oc2c(OC)cc(C(=S)N3CCOCC3)cc2OC)cc1	PLK1 PBD inh 27µM, VDR inhibitor inconclusive
CN(C)CCN(C(=O)C1CCCCC1)c1nc2cc3c(cc2s1)OCCO3	BRCA1 expr up 11µM (no result: Tb PFK block, VDR inhibitor)
C/C(=N/NC(=O)c1cccs1)c1cccc(N)c1	BRCA1 expr up 11.2µM
CCCn1c(CCC(=O)O)ccc1-c1ccccc1	PLK1 PBD inh 11.9µM, VDR inhibitor inconclusive
CC(NS(=O)(=O)c1ccccc1)C(=O)Nc1nccs1 (stereo not given)	PLK1 PBD inh 21µM
O=C(O)c1ccc(N2C(=O)CC(N3C(=O)/C(=C/c4ccc(Cl)cc4)SC3=S)C2=O)cc1 (stereo not given)	PLK1 PBD inh 27µM, VDR inhibitor inconclusive
CCn1c(=O)c2sccc2n2c(CCC(=O)Nc3ccc(OC)cc3OC)nnc12	none (no result: PLK1 PBD inh, Tb PFK block)
COc1cc(/C=C(\C#N)C(=O)Nc2cccc(C(=O)O)c2)ccc1OCc1ccc(F)cc1	PLK1 PBD inh inconclusive, VDR inhibitor inconclusive, BRCA1 expr up 11µM
O=C(O)COc1ccc(Cl)cc1C1CCCCC1	none (no result: Tb PFK block)
CCNS(=O)(=O)c1ccc(OCCNS(C)(=O)=O)cc1	none
CCOC(=O)c1c(C)oc2nc(C)nc(N3CCN(c4ccccc4F)CC3)c12	none (no result: PLK1 PBD inh, Tb PFK block, BRCA1 expr up)
COC(=O)c1sccc1NC(=O)c1cccnc1	PLK1 PBD inh 26.7µM (no result: Tb PFK block)
